These results are taken from PubChem BioAssay.

“And” between values parts separate entries of the source, which are not always exact repeats. Equal values may be shown once. The source made the active and inactive calls.

Assay [1] can be described thus: optical density shifts of acrAB sulA E. coli – strain DRC41, OD650, 48 h, E. coli filamentation inducer project, primary screen (AID 1152).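 Also: E. coli MC1000 strain DRC41 lacking acrAB efflux pump and sulA.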 The conditions noted are these: higher = more signal, called active from +8 up or from −8 down.
A short description of assay [2]: probe aLefty1 binding on compound microarray – biochemical, small-molecule microarray, 635/667 nm fluorescence, primary screen (AID 1153).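 Also: score merges spot fluorescence with signal-to-noise ratio from the scanned slide images.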 The conditions noted are these: higher = more signal.
The nature of assay [3]: plasmodial surface anion channel blockers, osmotic lysis – cell-based, P. falciparum Indochina, OD700, 1 h, primary screen (AID 1154). Conditions: P. falciparum Indochina infected RBC osmotic lysis, higher = more signal, called active from +8 up or from −8 down.
A short description of assay [4]: plasmodial surface anion channel blockers, osmotic lysis – cell-based, P. falciparum Indochina, OD700, 2 h, primary screen (AID 1155).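 Also: lysis reports solute entry through the parasite surface anion channel PSAC.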 The conditions noted are these: P. falciparum Indochina infected erythrocytes, higher = more signal, called active from +8 up or from −8 down.
Assay [5] in a line: changes in parasitized red cell lysis, either direction – P. falciparum Indochina, OD700, 3 h, PSAC antagonist project, primary screen (AID 1156). Conditions: P. falciparum-infected erythrocytes, osmotic lysis, higher = more signal, called active from +8 up or from −8 down.
Assay [6] is described as follows: plasmodial surface anion channel blockers, osmotic lysis – cell-based, P. falciparum Indochina, OD700, 18 h, primary screen (AID 1157). Conditions: P. falciparum Indochina infected erythrocytes, osmotic lysis OD700, 18 h; higher = more signal, called active from +8 up or from −8 down.
Assay [7] is described as follows: S6 kinase pathway phospho-S6 level changes – cell-based, A549, cytoblot, luminescence, serum-stimulated, primary screen (AID 1158).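 Also: serum-stimulated A549 lung adenocarcinoma cells; signal is phosphorylated S6 detected by cytoblot immunostaining with HRP secondary.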 Conditions: 5 h, higher = more signal.
The target in assay [8] is NADPH oxidase 2 (Homo sapiens) (UniProt P04839). The assay is described as follows: compounds shifting NOX2 Amplex Red fluorescence – cell-based, HEK293-NOX2, PMA-stimulated, NOX inhibitor project, primary screen (AID 1159). Also: test concentration not given here. The conditions noted are these: 45 min, higher = more signal, called active from +8 up or from −8 down.
Assay [9] deals with NADPH oxidase 4 (Homo sapiens) (UniProt Q9NPH5). The experiment in a line: compounds shifting NOX4 Amplex Red fluorescence – cell-based, HEK293-NOX4, tetracycline-induced, NOX inhibitor project, primary screen (AID 1160). The conditions noted are these: HEK293-NOX4, Amplex Red H2O2 fluorescence, 45 min; higher = more signal, called active from +8 up or from −8 down.
Assay [10] concerns the target NADPH oxidase 5 (Homo sapiens) (UniProt Q96PH1). The assay is described as follows: compounds shifting NOX5 Amplex Red fluorescence – cell-based, HEK293-NOX5, NOX inhibitor project, primary screen (AID 1161). The conditions noted are these: HEK293-NOX5, ionomycin, 45 min, higher = more signal.
Assay [11] is described as follows: compound effects on lung adenocarcinoma cell viability – A549, calcein-AM fluorescence, 48 h, basal, profiling panel (AID 1162). Also: test concentration not given here. The conditions noted are these: higher = more signal.
A short description of assay [12]: compound effects on differentiated 3T3-L1 adipocyte viability – cell-based, 3T3-L1 adipocytes, calcein-AM fluorescence, 48 h, basal, profiling panel (AID 1163). Also: test concentration not given here. Conditions: 3T3-L1 adipocytes viability, higher = more signal.
Assay [13] is described as follows: compound effects on hepatocellular carcinoma cell viability – HepG2, calcein-AM fluorescence, 48 h, basal, profiling panel (AID 1164). Also: test concentration not given here. Conditions: higher = more signal.
Assay [14] is described as follows: compound effects on multiple myeloma cell viability – MM1S, calcein-AM fluorescence, 48 h, basal, profiling panel (AID 1165). Also: test concentration not given here. Conditions: higher = more signal.
Assay [15] can be described thus: calcein-AM signal in unstimulated myeloma cells – cell-based, calcein-AM fluorescence, 48 h, PK04 Diversity Set, profiling panel (AID 1166).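 Also: cells grown under basal conditions without added stimulus; test concentration not given here.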 Conditions: RPMI8226 myeloma viability, higher = more signal.
Assay [16] is described as follows: JC-1 mitochondrial signal, unstimulated HepG2 cells – cell-based, JC-1 fluorescence, 24 h, 100 nL compound, profiling panel (AID 1167). Also: test concentration not given here. The conditions noted are these: HepG2 mitochondrial potential, higher = more signal.
Assay [17] is described as follows: JC-1 mitochondrial signal, unstimulated adipocytes – cell-based, JC-1 fluorescence, 3T3-L1 adipocytes, 24 h, 100 nL compound, profiling panel (AID 1168). Also: test concentration not given here. Conditions: JC-1 mitochondrial fluorescence, higher = more signal, called active from +8 up or from −8 down.
A short description of assay [18]: JC-1 mitochondrial signal, unstimulated myeloma cells – cell-based, JC-1 fluorescence, RPMI8226, 24 h, 100 nL compound, profiling panel (AID 1169). Also: test concentration not given here. The conditions noted are these: JC-1 mitochondrial potential fluorescence, higher = more signal.
A short description of assay [19]: JC-1 mitochondrial signal, unstimulated MM1S myeloma – cell-based, JC-1 fluorescence, 24 h, 100 nL compound, profiling panel (AID 1170). Also: test concentration not given here. The conditions noted are these: MM1S mitochondrial potential, higher = more signal.
Assay [20] is described as follows: resazurin metabolic signal in A549 cells – cell-based, resazurin fluorescence, 24 h, PK04 Diversity Set, profiling panel (AID 1171). Also: test concentration not given here. The conditions noted are these: A549 viability, higher = more signal, called active from +8 up or from −8 down. A general note: The colour change of resazurin is a common sign of viable cells or microbes.

NADPH oxidase 4 (Homo sapiens), sequence (Q9NPH5 whole entry, looked up): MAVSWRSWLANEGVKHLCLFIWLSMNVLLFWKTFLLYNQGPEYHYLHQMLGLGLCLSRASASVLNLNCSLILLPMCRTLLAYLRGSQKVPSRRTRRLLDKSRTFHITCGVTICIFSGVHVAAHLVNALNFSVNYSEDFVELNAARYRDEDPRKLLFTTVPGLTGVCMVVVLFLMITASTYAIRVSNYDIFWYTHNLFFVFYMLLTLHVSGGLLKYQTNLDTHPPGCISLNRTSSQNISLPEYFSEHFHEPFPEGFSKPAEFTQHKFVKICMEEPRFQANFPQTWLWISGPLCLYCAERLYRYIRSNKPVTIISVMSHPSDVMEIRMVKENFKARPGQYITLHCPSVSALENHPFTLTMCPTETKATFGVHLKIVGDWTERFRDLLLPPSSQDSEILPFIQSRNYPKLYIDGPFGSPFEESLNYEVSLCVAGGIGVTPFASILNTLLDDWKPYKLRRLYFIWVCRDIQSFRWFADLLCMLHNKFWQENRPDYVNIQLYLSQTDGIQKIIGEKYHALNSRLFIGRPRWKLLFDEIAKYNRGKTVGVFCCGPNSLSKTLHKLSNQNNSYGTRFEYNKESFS
NADPH oxidase 2 (Homo sapiens), sequence (P04839 whole entry, looked up): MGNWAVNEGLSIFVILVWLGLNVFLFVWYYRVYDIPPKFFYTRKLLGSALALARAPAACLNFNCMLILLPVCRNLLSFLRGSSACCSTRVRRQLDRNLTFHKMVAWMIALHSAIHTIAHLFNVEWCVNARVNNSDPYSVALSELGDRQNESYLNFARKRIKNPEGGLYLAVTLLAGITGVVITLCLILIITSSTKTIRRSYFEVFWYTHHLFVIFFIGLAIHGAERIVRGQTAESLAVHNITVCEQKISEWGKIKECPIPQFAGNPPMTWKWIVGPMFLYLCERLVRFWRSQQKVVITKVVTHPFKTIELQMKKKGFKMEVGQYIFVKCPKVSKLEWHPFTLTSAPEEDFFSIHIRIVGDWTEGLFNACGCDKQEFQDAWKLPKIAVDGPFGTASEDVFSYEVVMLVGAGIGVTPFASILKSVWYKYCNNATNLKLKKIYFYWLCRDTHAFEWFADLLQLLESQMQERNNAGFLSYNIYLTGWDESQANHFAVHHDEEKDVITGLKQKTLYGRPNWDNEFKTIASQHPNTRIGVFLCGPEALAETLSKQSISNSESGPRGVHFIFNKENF
NADPH oxidase 5 (Homo sapiens), sequence (Q96PH1 whole entry, looked up): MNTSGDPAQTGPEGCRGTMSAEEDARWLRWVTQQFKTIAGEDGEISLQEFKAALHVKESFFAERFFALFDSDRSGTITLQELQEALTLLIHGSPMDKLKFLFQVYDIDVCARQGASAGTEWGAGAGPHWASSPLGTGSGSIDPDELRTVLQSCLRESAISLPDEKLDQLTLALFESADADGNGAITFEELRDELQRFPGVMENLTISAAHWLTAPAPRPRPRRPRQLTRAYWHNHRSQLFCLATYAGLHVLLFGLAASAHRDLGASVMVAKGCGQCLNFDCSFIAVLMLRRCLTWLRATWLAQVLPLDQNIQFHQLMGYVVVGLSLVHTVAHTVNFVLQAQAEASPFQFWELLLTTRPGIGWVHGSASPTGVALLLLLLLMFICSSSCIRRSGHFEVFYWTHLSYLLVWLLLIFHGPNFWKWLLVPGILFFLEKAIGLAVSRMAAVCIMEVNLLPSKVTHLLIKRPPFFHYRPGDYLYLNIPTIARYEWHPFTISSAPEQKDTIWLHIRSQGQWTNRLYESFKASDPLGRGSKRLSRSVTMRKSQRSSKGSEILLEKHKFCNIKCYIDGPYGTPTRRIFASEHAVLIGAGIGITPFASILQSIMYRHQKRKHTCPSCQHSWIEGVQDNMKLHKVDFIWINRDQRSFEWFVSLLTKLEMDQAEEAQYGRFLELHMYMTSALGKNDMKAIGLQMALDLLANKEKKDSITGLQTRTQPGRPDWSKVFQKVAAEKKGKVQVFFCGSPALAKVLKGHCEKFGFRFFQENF

For `C=CCN(CCCCC)C(=O)C(c1cccs1)N(C(=O)/C=C\C(=O)O)c1c(Cl)cccc1CO` (stereo not given), the z-score in assay [1] was -0.316 (inactive) and -0.346 (inactive); in [3] it was -0.501 (inactive) and 0.334 (inactive); in assay [4], 0.092 (inactive) and 0.571 (inactive); in assay [5] it was -0.0324 (inactive) and -0.0069 (inactive); in assay [6], 0.257 (inactive) and 0.404 (inactive); in assay [7], -0.122 and -0.137. For the same molecule, the z-score in assay [8] was 0.306 (inactive) and 0.277 (inactive); in assay [9], -0.584 (inactive) and -0.408 (inactive); in [10], 0.212 and 0.29; in assay [11] it was 0.307 and -0.656; in [12], 0.131 and -0.101; in assay [13] it was -1.11 and -0.202. The z-score in [14] is 1.34 and 2.08; in [15], 0.114 and -0.235; in assay [16], -0.0476 and -0.222; in assay [17] it was -0.706 (inactive) and 0.13 (inactive); in assay [18] it was 0.1 and 0.992; in [19] it was 0.0829 and -0.125. Moreover, the z-score in assay [20] was -0.559 (inactive) and 0.0449 (inactive). The composite z-score in assay [2] is 0.0005 and -1.11.
Turning to `CN1C(=O)C2CC=C([C@H]3Oc4ccccc4S(=O)(=O)N4CCC[C@@H]34)CC2C1=O` (stereo not given in full), the z-score was -0.92 (inactive) and -0.225 (inactive) in assay [1]; 0.35 (inactive) and 0.829 (inactive) in assay [3]; 0.542 (inactive) and 0.41 (inactive) in [4]; -0.0363 (inactive) and 0.15 (inactive) in [5]; 0.354 (inactive) and 0.133 (inactive) in assay [6]; -0.395 and -0.53 in assay [7]. Also, the z-score in [8] is 0.514 (inactive) and -0.289 (inactive); in assay [9], -1.36 (inactive) and -1.47 (inactive); in assay [10], -1.31 and -1.46; in assay [11], -0.657 and 0.15; in [12], -0.109 and 0.323; in [13] it was -0.926 and -0.369. Also, the z-score in assay [14] is 0.49 and 0.288; in assay [15], -0.177 and -0.215; in assay [16] it was -0.649 and 0.00971; in [17], 0.243 (inactive) and 0.347 (inactive); in [18], 0.439 and 0.341; in assay [19], 0.123 and -0.0296. In addition, the z-score in assay [20] was 0.0976 (inactive) and -0.125 (inactive). For the same molecule, the composite z-score in [2] was -0.186 and -0.193.
Consider `C=CCN(CCCC)C(=O)C1N(CCCCCCO)C(=O)C2C(C(=O)O)C3C=CC21O3` (stereo not given), for which the z-score is -0.91 (inactive) and -0.81 (inactive) in assay [1]; 0.153 (inactive) and -0.368 (inactive) in assay [3]; -0.0395 (inactive) and 0.354 (inactive) in assay [4]; -0.661 (inactive) and -0.802 (inactive) in assay [5]; -0.11 (inactive) and -0.0605 (inactive) in assay [6]; -0.686 and -0.762 in assay [7]. Besides, the z-score was 0.634 (inactive) and 0.835 (inactive) in [8]; -0.159 (inactive) and -0.18 (inactive) in assay [9]; 0.75 and 1.01 in [10]; -0.835 and -0.441 in assay [11]; 0.221 and -0.0736 in assay [12]; -1 and -0.393 in assay [13]. Besides, the z-score in [14] was 0.62 and 1.32; in assay [15], 0.646 and -0.44; in [16], -0.253 and -0.939; in assay [17] it was 0.051 (inactive) and -0.617 (inactive); in assay [18], 0.221 and 0.855; in assay [19], -0.00969 and -0.273. In addition, the z-score in assay [20] is -0.59 (inactive) and -0.439 (inactive). The composite z-score in [2] was -0.31 and -0.101.
With `CC(C)OC(=O)C=C1C[C@@H](c2cccc(C(F)(F)F)c2)O[C@@H](c2cccc(C(F)(F)F)c2)O1`, the z-score is -0.599 (inactive) and -0.778 (inactive) in assay [1]; 2.3 (inactive) in assay [3]; 0.707 (inactive) and 1.02 (inactive) in assay [4]; 0.192 (inactive) and -0.365 (inactive) in [5]; 0.613 (inactive) and 0.561 (inactive) in [6]; 0.156 and -0.463 in assay [7]. The z-score is -0.112 (inactive) and 0.194 (inactive) in [8]; -1.2 (inactive) and -0.65 (inactive) in [9]; -1.3 and -0.324 in assay [10]; 0.133 and 0.343 in [11]; -0.425 and 0.279 in [12]; 0.957 and 0.258 in assay [13]. Also, the z-score was -0.499 and -1 in assay [14]; -0.195 and -0.167 in assay [15]; -0.447 and 0.606 in assay [16]; 0.297 (inactive) and 0.121 (inactive) in assay [17]; -0.897 and -0.238 in assay [18]; -3.24 and -1.09 in assay [19]. Further, the z-score in assay [20] was 0.308 (inactive) and 1 (inactive). The composite z-score in [2] is -0.0518 and -0.371.
For `C=CCN(CCCCC)C(=O)C1N(CCCCCCO)C(=O)C2C(C(=O)O)C3C=CC21O3` (stereo not given), the z-score in assay [1] was -0.559 (inactive) and -0.794 (inactive); in assay [3] it was 0.0275 (inactive) and 0.375 (inactive); in [4] it was -0.76 (inactive) and 0.22 (inactive); in [5] it was -0.627 (inactive) and -0.419 (inactive); in assay [6], -0.33 (inactive) and 0.404 (inactive); in [7] it was -0.539 and -0.626. The z-score in assay [8] is 1.07 (inactive) and 0.619 (inactive); in [9], -0.208 (inactive) and -0.169 (inactive); in assay [10], 1.08 and 1.26; in [11], -0.681 and -0.373; in assay [12], -0.573 and -0.412; in assay [13], 0.122 and 0.657. Also, the z-score in assay [14] was 1.6 and 0.379; in [15], 0.0447 and -0.164; in assay [16], -0.649 and -0.526; in assay [17] it was -0.2 (inactive) and 0.409 (inactive); in [18], 0.15 and 0.0486; in [19] it was 0.702 and -0.254. Further, the z-score in assay [20] was -0.66 (inactive) and -0.379 (inactive). In assay [2], the composite z-score was -0.191 and 0.29.
On to `COC(=O)[C@@]1(Cc2ccccc2)[C@H]2c3cc(C(=O)N(C)C)n(Cc4ccc(C)c(F)c4F)c3C[C@H]2CN1C(=O)c1ccccc1`, for which the z-score is -1.18 (inactive) and -1.91 (inactive) in [1]; 2.54 (inactive) and 4.12 (inactive) in assay [3]; -0.6 (inactive) and 1.2 (inactive) in [4]; 0.425 (inactive) and 0.306 (inactive) in assay [5]; -1.34 (inactive) and 1.21 (inactive) in assay [6]; 1.16 and 0.782 in assay [7]. In addition, the z-score in assay [8] was -3.14 (inactive) and 0.452 (inactive); in assay [9], -4.83 (inactive) and -1.66 (inactive); in assay [10], -5.5 and -1.88; in assay [11], -3.17 and -1.66; in assay [12] it was 0.42 and 0.702; in assay [13], -2.78 and -1.77. The z-score is -3.27 and -3.16 in [14]; -4.73 and -4.71 in assay [15]; -2.92 and -1 in assay [16]; -1.35 (inactive) and -1.29 (inactive) in assay [17]; -0.926 and -0.872 in [18]; -3 and -1.7 in assay [19]. Further, in assay [20], the z-score was -3.06 (inactive) and -1.94 (inactive). Further, the composite z-score in [2] is 0.476 and 0.712.
